High-throughput results from PubChem BioAssay.
KCNQ2 block = blocks the rat KCNQ2 potassium channel; O88943; CHO-K1 KCNQ2, FluxOR thallium flux, 20 min; active compounds read low; B-score at 10 µM; 310,000 tested, 1.1% active;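 active means fluorescence ratio B-score at most minus 3 library SDs, with starting brightness B-score within 2 library SDs, cut at about -5.5 in these data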
Target sequence (O88943 whole entry, looked up): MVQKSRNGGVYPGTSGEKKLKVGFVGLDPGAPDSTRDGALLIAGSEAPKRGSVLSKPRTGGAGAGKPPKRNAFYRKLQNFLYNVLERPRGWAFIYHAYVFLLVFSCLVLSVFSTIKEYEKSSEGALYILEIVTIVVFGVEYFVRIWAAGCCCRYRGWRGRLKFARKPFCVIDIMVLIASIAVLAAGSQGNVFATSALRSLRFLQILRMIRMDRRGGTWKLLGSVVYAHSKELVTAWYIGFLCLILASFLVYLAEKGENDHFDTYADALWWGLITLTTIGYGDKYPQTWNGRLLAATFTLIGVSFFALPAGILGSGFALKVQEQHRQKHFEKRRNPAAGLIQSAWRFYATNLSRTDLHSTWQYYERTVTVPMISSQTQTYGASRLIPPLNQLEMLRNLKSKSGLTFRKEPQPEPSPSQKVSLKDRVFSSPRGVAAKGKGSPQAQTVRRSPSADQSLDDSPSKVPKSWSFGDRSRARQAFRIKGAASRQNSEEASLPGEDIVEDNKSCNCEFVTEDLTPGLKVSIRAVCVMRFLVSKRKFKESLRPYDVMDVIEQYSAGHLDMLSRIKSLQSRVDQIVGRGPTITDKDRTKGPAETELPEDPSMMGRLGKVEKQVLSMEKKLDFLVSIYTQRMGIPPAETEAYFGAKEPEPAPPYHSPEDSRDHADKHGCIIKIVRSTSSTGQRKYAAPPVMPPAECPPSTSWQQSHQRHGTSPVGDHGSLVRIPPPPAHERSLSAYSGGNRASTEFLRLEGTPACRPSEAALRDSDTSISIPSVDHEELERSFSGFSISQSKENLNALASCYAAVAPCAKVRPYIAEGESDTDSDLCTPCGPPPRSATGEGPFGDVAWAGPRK
KCNQ2 enhance = enhances the rat KCNQ2 potassium channel | AID 2239 | CHO-K1 KCNQ2, FluxOR thallium flux fluorescence; active compounds read high | O88943 | 310,000 tested, 0.54% active | B-score at 10 µM;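 active means fluorescence ratio B-score at least 3 SD of library B-scores, with initial fluorescence B-score within 3 of them, cut at about 5.3 in these data; same plate scores as AID 2156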;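 further: B-score of peak minus minimum over baseline fluorescence ratio after K+ and Tl+ stimulus; positive B-score means potentiation of KCNQ2 with more thallium influx and brighter signal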
Large screens that a line does not name were inactive. An excerpt weighted towards active compounds, which were near 1.6% of everything screened.

CC1=NN(C(=O)c2ccc(Br)cc2)C(O)(C(F)(F)OC(F)(F)F)C1 (stereo not given)	KCNQ2 enhance 5.7
COC(=O)c1ccc2c(=O)n(CCCCCC(=O)N3CCN(c4ccccc4)CC3)c(=O)[nH]c2c1	none
CSc1n[nH]c(-c2sccc2OCc2ccc(C)cc2)n1	KCNQ2 block -6.1
O=C(NCC(=O)N1CCN(c2ccccc2O)CC1)c1ccc(Br)o1	none
S=C(NCc1ccco1)NC1CCCc2ccccc21 (stereo not given)	none (no result: KCNQ2 enhance)
COc1ccc(C(CCNCc2ccc(F)cc2)c2ccc(F)cc2)cc1 (stereo not given)	KCNQ2 block -7.2
CCOc1ccc(NC(=O)CN(C)C(=O)c2cc([N+](=O)[O-])ccc2N2CCOCC2)cc1OCC	none (no result: KCNQ2 enhance)
CCC(C)NC(=O)COC(=O)c1oc2ccccc2c1CSc1ccc(Cl)cc1 (stereo not given)	KCNQ2 block -6.09
O=C(OCC(=O)N(CCc1ccccc1)Cc1ccccc1)c1ccccc1NCCO	KCNQ2 block -6.5
Cc1ccc(Cl)cc1N1CCN(C(=O)C2(S(=O)(=O)c3ccc(Cl)cc3)CC2)CC1	KCNQ2 block -6.2
Clc1ccc(CSc2nncn2-c2ccc3c(c2)OCCO3)cc1	KCNQ2 block -7.7
COc1cc(NS(=O)(=O)c2c(C)oc3c(F)c(F)c(F)c(F)c23)cc(OC)c1OC	KCNQ2 block -6.65
COc1ccc(C(=O)NC(CCSC)C(=O)N2CCCCCC2)cc1 (stereo not given)	none (no result: KCNQ2 enhance)
COc1ccc(S(=O)(=O)N(C)C)cc1NCC(=O)Nc1ccc(Br)c(C)c1	none (no result: KCNQ2 enhance)
CCOC(=O)CSC1=C(C#N)C(c2ccc3c(c2)OCO3)CC(=O)N1 (stereo not given)	none
CCOC(=O)C1CCN(c2ccccc2CN2CCN(c3ccccc3OCC)CC2)CC1	KCNQ2 block -7.2
C/C(=C\C(=O)c1ccccc1)Nc1ccc(Cl)c(Br)c1	none
O=C(CSc1nnc(-c2ccc(Cl)cc2)n1Cc1ccco1)NCc1ccc2c(c1)OCO2	KCNQ2 block -5.9
CC(C)c1ccc(/C=C(\c2nc3ccccc3[nH]2)S(=O)(=O)c2ccccc2)cc1	none (no result: KCNQ2 enhance)
COc1ccc(OC)c(-c2cnc(OC(C)(C)C)nc2OC(C)(C)C)c1	KCNQ2 block -5.7
NC(=O)C1CCN(CC(=O)Nc2cccc(C(=O)Nc3cccc(C(F)(F)F)c3)c2)CC1	none (no result: KCNQ2 enhance)
NS(=O)(=O)c1ccc(NCc2cc(Cl)ccc2OCc2ccc(F)cc2)cc1	KCNQ2 enhance 7.7
Cc1nc(SCC(=O)NCC2CCCO2)[nH]c(=O)c1C (stereo not given)	none (no result: KCNQ2 enhance)
Cc1cc(C)cc(N(CCC#N)C(=O)CSC2=Nc3ccccc3C3CC=NN23)c1 (stereo not given)	KCNQ2 block -6.1
C/C(=N\NC(=O)C1CCCC1)c1ccc(Cl)cc1Cl	none
C/C(=C\C(=S)Nc1ccccc1)Nc1ccc2ccccc2c1	KCNQ2 block -6.3
CC(=O)Nc1cccc(C(=O)N/N=C/c2c[nH]c3ccccc23)c1	none
CCOC(=O)CC1C(=O)NCCN1C(=O)c1cccc(OC)c1 (stereo not given)	none
Cc1ccccc1CNS(=O)(=O)c1c(C(=O)N2CCCCC2)c(C)n(C)c1C	none (no result: KCNQ2 enhance)
Cc1cc(C)n(CC(=O)NNC(=O)C2CC(=O)N(Cc3ccccc3Cl)C2)n1 (stereo not given)	none
CCOc1ccc(S(=O)(=O)N(C)CC(=O)NC2CCCC2)cc1	none
Cc1ccc(NC(=O)c2cc(C)nc3ccccc23)c(C)c1	KCNQ2 block -5.9
CN(C)c1ccc(-c2nc3cnccn3c2Nc2ccc3c(c2)OCCO3)cc1	KCNQ2 block -6.39
O=C(CSc1nnc(-c2ccccc2)c(-c2ccccc2)n1)Nc1ccc(Br)cn1	none
O=C(Nc1cccc(-c2cn3c(n2)SCC3)c1)c1ccc(Br)o1	none (no result: KCNQ2 enhance)
CCc1ccc(OCC(=O)Nc2ccc3c(c2)OCCO3)cc1	none (no result: KCNQ2 enhance)
Cc1nc(Cl)c(C(=O)NC(=O)NCc2ccccc2)c(C)c1Cl	none
N#Cc1c(Cl)nsc1NCCN1CCOCC1	none (no result: KCNQ2 enhance)
Cc1sc2nc(SCC(=O)NCc3ccco3)n(C)c(=O)c2c1C	none (no result: KCNQ2 enhance)
COc1ccc(S(=O)(=O)N(CC(=O)NC2CCCCC2)c2ccc(F)cc2)cc1	none (no result: KCNQ2 enhance)
Clc1ccccc1CN(Cc1ccccc1)C(c1cccs1)c1nnnn1C1CCCC1 (stereo not given)	KCNQ2 block -5.84
NC(=O)C1CCN(CC(=O)Nc2nc(-c3ccccc3)cs2)CC1	none (no result: KCNQ2 enhance)
CCOC(=O)C1=C(C)NC(SCC(=O)OC)=C(C#N)C1c1ccc(C(=O)OC)cc1 (stereo not given)	none (no result: KCNQ2 enhance)
COC(=O)C(CC(=O)c1ccc(Cl)cc1)c1ccc(C(C)C)cc1 (stereo not given)	KCNQ2 block -5.9
CCN(CC)c1nc2cc(C)ccc2cc1/C=C(\C#N)C(N)=O	none (no result: KCNQ2 enhance)
CN(C)C(=O)c1ccccc1NC(=O)Cc1cccc2ccccc12	none (no result: KCNQ2 enhance)
Cc1cccc(C)c1NC(=O)c1sccc1SCc1cccc(C(F)(F)F)c1	none (no result: KCNQ2 enhance)
CNC(=O)COC(=O)c1cc(-c2ccco2)nc2ccccc12	none (no result: KCNQ2 enhance)
O/N=C/c1cn(-c2ccccc2)nc1-c1cccnc1	none (no result: KCNQ2 enhance)
Cc1ccc(CNC(=O)c2cn(C3CCCC3)c(=O)c3c2c2ccccc2n3C)o1	KCNQ2 block -8
COc1ccccc1C(CCN(Cc1cccs1)C(C)=O)c1ccco1 (stereo not given)	none (no result: KCNQ2 enhance)
O=C(CCC1CCCN(C(=O)c2cccc(F)c2)C1)N1CCN(c2ccccn2)CC1 (stereo not given)	none
COc1ccccc1OCCCC(=O)Nc1nnc(C2CCCO2)s1 (stereo not given)	none (no result: KCNQ2 enhance)
COc1ccc(CN2CCC(C(=O)c3cccc(Cl)c3)CC2)cc1	none
O=C(NCCCN1CCOCC1)c1ccccc1N1C(=O)[C@@H]2Cc3c([nH]c4ccccc34)C(c3cccc(Cl)c3)N2C1=O (stereo not given in full)	KCNQ2 block -5.6
Cc1ccc(C(=O)Nc2cc(Cl)ccc2Oc2ccccc2)cc1[N+](=O)[O-]	KCNQ2 block -6.1
Nc1nc(-c2ccccc2)c(-c2ccccc2)o1	none (no result: KCNQ2 enhance)
CCC1Oc2ccc(C)cc2N(Cc2cccc(C)c2)C1=O (stereo not given)	KCNQ2 block -5.9
Cc1cc(NC(=O)COC(=O)CCS(=O)(=O)c2cc(Cl)ccc2Cl)no1	none (no result: KCNQ2 enhance)
CCCN1CCN(CCCNC(=O)Cn2nc(C)n3c(cc4cc(F)ccc43)c2=O)CC1	none
CCOC(=O)C1=NN(C(=O)Cc2ccccc2)C(O)(c2ccc(Cl)cc2)C1 (stereo not given)	none (no result: KCNQ2 enhance)
CSc1cccc(NC(=S)N(Cc2ccc(C)cc2)Cc2ccccn2)c1	none (no result: KCNQ2 enhance)
COc1ccc(CCNC(=O)CC(Cc2ccc(C)cc2)C(=O)O)cc1OC (stereo not given)	none
O=C(O)c1ccccc1NC(=S)NC(=O)c1sc2ccccc2c1Cl	none
COc1cc(CNc2ccc3[nH]c(=O)[nH]c3c2)cc(Br)c1OCc1ccc(F)cc1	none
COc1ccc(-c2nc(CS(=O)CC(=O)NCCCN3CCOCC3)c(C)o2)cc1OC (stereo not given)	none (no result: KCNQ2 enhance)
CCCCCCCCN1[C@@H](CC(=O)OC)c2cc(F)ccc2S1(=O)=O	KCNQ2 block -6
Cc1cccc(N2CCN(C(=O)C3(S(=O)(=O)c4ccc(Cl)cc4)CC3)CC2)c1C	KCNQ2 block -6.2
COc1cccc(CN=C2Nc3ccccc3CS2)c1	none (no result: KCNQ2 enhance)
Cn1c(SCC(=O)N2c3ccccc3CCc3ccccc32)nnc1-c1ccc(O)cc1	KCNQ2 block -5.8
O=C1/C(=C\c2ccc3ccccc3c2)CCCc2ccccc21	KCNQ2 block -6.5
Cc1cccc(C)c1NC(=O)C(c1ccc([N+](=O)[O-])cc1)N(C)C(=O)c1ccccn1 (stereo not given)	none (no result: KCNQ2 enhance)
COc1ccc(-c2ccc(-c3nnc(-c4cc(OC)ccc4OC)o3)cc2)cc1	none
COc1ccc(CC(=O)NCc2n[nH]c(=S)n2-c2ccccc2OC)cc1	none
COc1ccccc1-c1nnc(NC(=O)CSc2nncn2C)s1	none (no result: KCNQ2 enhance)
Cc1c(Cc2ccccc2)c(=O)oc2c(C)c(OC(C)C(=O)N[C@@H](Cc3ccccc3)C(=O)O)ccc12 (stereo not given in full)	KCNQ2 block -7.7
